Assay results reported in the supplement of paper PMC10732440.
± gives the standard deviation of the averaged measurements.

Tested on: Caenorhabditis elegans N2 infected with Nematocida parisii ERTm1
Test: progeny production relative to DMSO uninfected control; higher = more progeny despite microsporidia infection (inhibition of infection with low host toxicity)
Conditions: infection time 6 days
Outline: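 In 96-well plates holding K-medium, E. coli OP50 and 15,000 N. parisii spores/μL, 100 wild-type C. elegans L1 larvae per well were exposed to compound at 100 μM or 40 μM in 1% DMSO for 6 days with shaking at 21°C. Worms were then stained with Rose Bengal, scanned and counted with WorMachine, with three runs per compound and dose. Each value is progeny production as a percentage of the spore-free vehicle condition, averaged over replicates.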

Compound | progeny production (40 µM) [%] | progeny production (100 µM) [%]
O=c1ccc2ncc(=O)n3c2n1CC3CN1CCC(NCc2cc3c(cn2)OCCC3)CC1 (stereo not drawn) | 2.13 ± 0.25 | 18.2 ± 18
O=C(O)CCNC(=O)c1ccccc1 | 13 ± 12 | 16.4 ± 8.7
CC(C)N(c1cc(-c2ccccc2)sc1C(=O)O)C(=O)[C@H]1CC[C@H](C)CC1 | 4.15 ± 1.8 | 12.2 ± 7.8
COc1cccc(N2CCN(C3=Nc4c(F)cccc4[C@H](CC(=O)O)N3c3cc(C(F)(F)F)ccc3OC)CC2)c1 | 6.01 ± 2.9 | 14.7 ± 7.5
N#Cc1c(F)c(Cl)c(NCc2ccccc2)c(C#N)c1F | 32.6 ± 17 | 15 ± 3.8
N[C@H](CCC(=O)N[C@@H](Cc1c[nH]c2ccccc12)C(=O)O)C(=O)O | 6.53 ± 2.2 | 14.8 ± 3.7
FC(F)(F)Oc1ccc(Nc2ccc3cccc(Cl)c3n2)cc1 | 6.88 ± 1.5 | 11.1 ± 7.2
COc1ccc2cc3[n+](cc2c1OCCN(CCn1cncn1)Cc1ccc(F)cc1F)CCc1cc2c(cc1-3)OCO2 | 5.91 ± 1.2 | 17.3 ± 14
O=[N+]([O-])c1cn(Cc2nc(O)nc(O)c2Br)cn1 | 8.41 ± 4.5 | 8.29 ± 4.9
O=[N+]([O-])/C(Br)=C/c1ccc(Br)o1 | 5.77 ± 1.4 | 26.4 ± 9.5
C(=C\c1nc2ccccc2[nH]1)/c1ccc2c(c1)OCO2 | 7.35 ± 5.9 | 16.6 ± 18
CN(C)CCNC(=O)c1cccc2cccnc12 | 5.46 ± 4.5 | 14.7 ± 8
CCOC(=O)/C=C/[C@H](C[C@@H]1CCNC1=O)NC(=O)[C@@H](CC(=O)[C@@H](NC(=O)c1cc(C)on1)C(C)C)Cc1ccc(F)cc1 | 3.79 ± 1.2 | 8.56 ± 4.7
COC(=O)Nc1nc2c(C)cccc2[nH]1 | 13.8 ± 1.7 | 78.2 ± 11
Cc1c(CN(C)C(=O)/C=C/c2cnc3c(c2)C(C)(C)C(=O)N3)oc2ccccc12 | 6.13 ± 3.2 | 20.6 ± 20
Cc1nc2ccc(Oc3ccccc3)cc2c2c1CCN2CCc1ccccc1 | 4.79 ± 0.99 | 11.3 ± 9.1
Nc1nc(O)c(Br)c(-c2cccc(Cl)c2)n1 | 4.12 ± 0.52 | 12.1 ± 5.2
O=C1CCC(N2C(=O)c3ccccc3C2=O)C(=O)N1 (stereo not drawn) | 9.53 ± 5.1 | 13.3 ± 8.9
CC(C)(C)NC(=O)[C@@H]1CN(Cc2cnc3occc3c2)CCN1C[C@@H](O)C[C@@H](Cc1ccccc1)C(=O)N[C@H]1c2ccccc2C[C@H]1O | 8.87 ± 0.17 | 8.42 ± 0.9
CCCCc1ccc(-c2nc(C)c(C(=O)OC)s2)cc1 | 4.25 ± 0.74 | 12.2 ± 3.7
C=C[C@]1(C)C[C@@H](OC(=O)CS[C@@H]2C[C@H]3CC[C@@H](C2)N3C)[C@]2(C)[C@H](C)CC[C@]3(CCC(=O)[C@H]32)[C@@H](C)[C@@H]1O | 11.3 ± 8.7 | 15.1 ± 6.1
CN(O)C(=O)c1cc2c(CN3CCC[C@H]3C(N)=O)cn(Cc3ccc(F)cc3)c2cn1 | 3.84 ± 1.6 | 11.1 ± 4.5
COc1ccc(-n2cnc3cc(NCc4ccco4)ccc32)cc1 | 10 ± 2.1 | 17.2 ± 0.88
O=[N+]([O-])c1cn2c(n1)OC[C@@H](OCc1ccc(OC(F)(F)F)cc1)C2 | 7.03 ± 0.77 | 11.4 ± 5.1
O=c1[nH]cnc2c1ncn2[C@H]1CC[C@@H](CO)O1 | 6.61 ± 0.81 | 9.85 ± 7.2
O[C@@](Cn1cnnn1)(c1ccc(F)cc1F)C(F)(F)c1ccc(-c2ccc(OCC(F)(F)F)cc2)cn1 | 3.9 ± 1.3 | 11.8 ± 2.2
CC[N+]1(C/C2=C/CCCCCC2)CCC(NC(=O)C2c3cc(Cl)ccc3Oc3ccc(Cl)cc32)CC1 (stereo not drawn) | 3.01 ± 1.9 | 2.8 ± 2.2

Compound | progeny production (40 µM) [%] | progeny production (100 µM) [%]
CC(C)Nc1nc2cc(Cl)c(Cl)cc2n1[C@H]1O[C@@H](CO)[C@H](O)[C@@H]1O | 3.85 ± 0.59 | 9.08 ± 2.1
CC(C)(C)NC(=O)[C@@H]1C[C@@H]2CCCC[C@@H]2CN1C[C@@H](O)[C@H](Cc1ccccc1)NC(=O)[C@H](CC(N)=O)NC(=O)c1ccc2ccccc2n1 | 6.54 ± 4.7 | 6.35 ± 4.1
Nc1cc(N)c2nc(-c3ccccc3)c(Nc3ccc(F)cc3)nc2c1 | 4.57 ± 1.7 | 23.5 ± 17
CC(=O)Nc1cc(NS(=O)(=O)c2ccc(Cl)cc2)cc2c(Cl)[nH]nc12 | 5.97 ± 4.1 | 8.68 ± 4
CCCCc1ccc(-c2cc(C(=O)O)cc(-c3ccc(Cl)cc3)n2)cc1 | 5.13 ± 5.7 | 9.87 ± 7.3
Nc1ccc2oc(=O)ccc2c1I | 3.87 ± 2.3 | 7.24 ± 3.6
OCCC#Cc1nc(-c2ccc(F)cc2)c(-c2ccncc2)n1CCCc1ccccc1 | 5.08 ± 0.6 | 16.6 ± 12
CCN(CC)CCn1c(=N)n(CC(O)COc2ccc(Cl)cc2Cl)c2ccccc21 (stereo not drawn) | 7.02 ± 2.2 | 16.5 ± 20
CNC(=O)C1O[C@@H](n2cnc3c(NCc4cccc(I)c4)nc(Cl)nc32)[C@H](O)[C@@H]1O (stereo partly drawn) | 5.42 ± 1.8 | 12.6 ± 3.5
CC[C@@H]1C(=O)OC[C@@H]1Cc1cncn1C | 4.59 ± 1.7 | 11.8 ± 11
COc1ccc2c(c1OC)C(=O)OC2C1c2c(cc3c(c2OC)OCO3)CCN1C (stereo not drawn) | 5.88 ± 3.7 | 14.7 ± 9.2
Oc1cc(-c2cccc3ccccc23)[nH]n1 | 2.92 ± 0.16 | 18.4 ± 18
CC[C@H](NC(=O)[C@H](C)NC)C(=O)N1C[C@@H](O)C[C@H]1Cc1c(-c2[nH]c3cc(F)ccc3c2C[C@@H]2C[C@H](O)CN2C(=O)[C@H](CC)NC(=O)[C@H](C)NC)[nH]c2cc(F)ccc12 | 6.99 ± 3.1 | 17.7 ± 7.7
CC#C[C@]1(O)CC[C@H]2[C@@H]3CCC4=CC(=O)CCC4=C3[C@@H](c3ccc(N(C)C)cc3)C[C@@]21C | 4.64 ± 1.1 | 14.9 ± 4.7
COc1ccc(C2=CC(c3c(F)cccc3Cl)n3ncnc3N2)cc1 (stereo not drawn) | 3.01 ± 1.9 | 8.48 ± 5.9
Clc1cc2nc(C3CCNCC3)n(Cc3ccc(CNCCc4c[nH]cn4)cc3)c2cc1Cl | 7.61 ± 2.7 | 10.3 ± 7.1
O=C(/C(=C/c1ccc(Cl)cc1Cl)n1ccnc1)c1ccc(Cl)cc1 | 24.5 ± 2.2 | 89.8 ± 17
O=C(N[C@H](Cc1cccc2ccccc12)C(=O)NCCc1c[nH]cn1)C1Cc2ccccc2C1 | 7.87 ± 3.1 | 17.2 ± 4.5
C[C@H](NC(CC(=O)c1ccccc1C(F)(F)F)C(=O)O)c1ccccc1 (stereo partly drawn) | 8 ± 6.4 | 5.89 ± 3.9
CCCCCCCCCN1C[C@@H](O)[C@H](O)[C@@H](O)[C@@H]1CO | 6.57 ± 1.1 | 11.9 ± 5.5
C[C@H](NC(=O)C(=O)Nc1ccccc1C(C)(C)C)C(=O)N[C@@H](CC(=O)O)C(=O)COc1c(F)c(F)cc(F)c1F | 5.12 ± 0.88 | 15 ± 11
O=C(Nc1nnc(-c2ccc(Cl)cc2)o1)c1nc2ccccc2s1 | 8.93 ± 4.2 | 6.47 ± 3.5
CN(C(=O)C1(c2ccc(Cl)cc2)CCC1)c1ccccc1 | 2.68 ± 1.6 | 14.9 ± 2.4
Cn1cc(NC(=O)c2cc(NC(=O)c3ccc(/C=C/c4cnc5ccccc5c4)cc3)cn2C)cc1C(=O)NCCN1CCOCC1 | 7.6 ± 3.5 | 15.5 ± 5.6
CCc1cc(CCC(=O)Nc2ccccc2O)c(O)nc1C | 4.5 ± 1.7 | 9.45 ± 3.1
CC(=O)O[C@H]1C[C@@]2(C)[C@@H](C[C@@H](O)[C@H]3[C@@]4(C)CC[C@@H](O)[C@@H](C)[C@@H]4CC[C@@]32C)/C1=C(\CCC=C(C)C)C(=O)O | 6.24 ± 2.3 | 16.9 ± 9.1
OB1OCc2c1ccc(Cl)c2F | 4.06 ± 1 | 18.5 ± 12

Compound | progeny production (40 µM) [%] | progeny production (100 µM) [%]
O=S(=O)(Nc1ccc(O)cc1)c1cccc2cccnc12 | 5.85 ± 2.2 | 12 ± 6.6
Cc1ccccc1NC(=O)Nc1cccc([N+](=O)[O-])c1 | 4.55 ± 2.1 | 13.8 ± 4.8
O=C(Cc1ccccc1F)Nc1nc2ccccc2[nH]1 | 4.94 ± 2.8 | 8.29 ± 4.9
Fc1ccc(-c2nc(-c3c[nH]c4ccc(Br)cc34)[nH]c2-c2ccc(F)cc2)cc1 | 3.87 ± 1.5 | 6.81 ± 2.8
Fc1ccc2c(/C=C/c3cccnc3)c[nH]c2c1 | 3.47 ± 0.88 | 19.9 ± 9
CCOc1ccc(C(=O)NCCc2ccccc2)cc1 | 6.06 ± 3.1 | 6.07 ± 3
COCCn1cnc2c(O)nc(Nc3ccccc3)nc21 | 8.43 ± 4.5 | 17.6 ± 6.1
O=C(c1ccc(F)cc1)N1CCN2C(=O)c3ccccc3C12c1ccccc1 (stereo not drawn) | 2.5 ± 1.4 | 7.13 ± 5
CCOC(=O)/C=C/[C@H](C[C@@H]1CCNC1=O)NC(=O)[C@H](CC)n1cccc(NC(=O)c2cc(C)on2)c1=O | 4.38 ± 3.6 | 8.98 ± 7.5
NC[C@H]1OB(O)c2c(OCCCO)cccc21 | 4.23 ± 2.7 | 6.44 ± 4.8
O=c1cc(Nc2ccc3ccccc3c2)[nH]c(=O)[nH]1 | 7.88 ± 1.4 | 8.48 ± 9.1
O=C(Nc1ncc(Cc2cccc3ccccc23)s1)C1CCCCC1 | 8.93 ± 0.69 | 13 ± 5.7
CC(C)(C)c1ccc(C(Cn2cccc(C(F)(F)F)c2=O)NC2Cc3ccccc3C2)cc1 (stereo not drawn) | 1.91 ± 1.3 | 13.4 ± 9.4
CCCCc1ccc(S(=O)(=O)Nc2cc(C)on2)cc1 | 7.98 ± 1.1 | 25 ± 22
Cc1cc(Nc2ccc(F)cc2)nc(SCc2nc3ccccc3[nH]2)n1 | 3.08 ± 0.71 | 16.7 ± 14
Nc1nnnn1CCOc1c2[nH]c3ccc(Cl)cc3c2cc2c1[nH]c1ccc(Cl)cc12 | 5.74 ± 5.8 | 8.85 ± 7.7
Cc1[nH]c2ccccc2c1CCNCc1ccc(/C=C/C(=O)NO)cc1 | 6.83 ± 2.5 | 9.79 ± 7.8
O=C(/C=C/n1cnc(-c2cc(C(F)(F)F)cc(C(F)(F)F)c2)n1)NNc1cnccn1 | 7.43 ± 4 | 14.1 ± 2.6
CN(Cc1ccc(C(C)(C)C)cc1)Cc1cccc2ccccc12 | 5.41 ± 2 | 17 ± 17
O=C(O)c1sccc1S(=O)(=O)n1ccc2cc(Br)ccc21 | 5.86 ± 1.6 | 8.33 ± 1.2
CC(C)Cn1c(=O)n(C)c(=O)c2c(-c3cncn3C)n(Cc3cccc4ccccc34)nc21 | 4.44 ± 2.9 | 6.12 ± 1.8
Cc1onc(-c2ccccc2Cl)c1C(=O)N[C@@H]1C(=O)N2[C@@H]1SC(C)(C)[C@@H]2C(=O)O | 2.76 ± 1.9 | 19.1 ± 12
CCc1nc(N)nc(N)c1C#CC(C)c1cc(OC)cc(-c2ccncc2)c1 (stereo not drawn) | 5.28 ± 2.2 | 9.94 ± 7.4
CCCC1(C2CC2)c2cc(Cl)ccc2NC(=O)N1C (stereo not drawn) | 2.32 ± 0.043 | 11.3 ± 3.5
CC1(C)Cc2c(C#N)c(SCCc3ccccc3)nc(N3CCOCC3)c2CO1 | 3.65 ± 0.7 | 18.8 ± 15
